Records with an inconclusive call do not appear. Where a call stands in place of a potency, no number is given. A number with no mark means an inactive call. The source made the active and inactive calls. Calls follow the shape of the dose curve; as a rule, active = well fitted cell-killing curve with a large enough effect in the repeat runs; inconclusive = weak or mixed curves, or effect the other way; inactive = flat fitted curve, though single readings scatter.
Assays:
[1] = cAMP Responsive Elements (CRE) small molecule antagonists, cell-based qHTS assay: qHTS cell viability counter screen (AID 2060913); settings: CRE-bla HEK293T viability, CellTiter-Glo luminescence, 5 h; series mostly up to 92.4 µM; also: nearly all actives have a fitted effect of over 40% in size
Method in brief: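 Viability of NKH477-stimulated (0.25 uM final) CRE-bla HEK293T cells is measured by CellTiter-Glo luminescence following 3 hrs compound exposure at 37 C.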

[2] = cAMP Responsive Elements (CRE) small molecule agonists, cell-based qHTS assay: qHTS cell viability counter screen (AID 2060914); settings: CRE-bla HEK293T viability, CellTiter-Glo luminescence, 5 h; series mostly up to 92.4 µM;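 also: viability read after 3 h of compound exposure; nearly all actives have a fitted effect of over 50% in size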
Method in brief: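 HEK 293T CRE-bla; DMEM + 10% dialyzed FBS, 25 mM HEPES; 18 h pre-incubation; compound 3 h, 37 °C/5% CO2; CellTiter-Glo added after reporter read; luminescence after 30 min RT.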

Cc1[nH]cnc1CN1CCc2c(c3ccccc3n2C)C1=O
Potency [1]: inactive | Potency [2]: inactive

O=C(O)C[C@H](O)C[C@H](O)/C=C/c1c(C2CC2)nc2ccccc2c1-c1ccc(F)cc1
viability change, negative = cytotoxic [1]: 5.03% [at 18.9 µM] | activity change, negative = cytotoxicity [2]: 17.9% [at 18.9 µM]

CC(CC=O)CCCC(C)(C)O (stereo not drawn)
Potency [1]: inactive | Potency [2]: inactive

CN(C)Cc1cc(C(C)(C)C)c(O)c(C(C)(C)C)c1
Potency [1]: inactive | Potency [2]: inactive

Reference: PubChem BioAssay (Tox21)
